Several values for one entry are separate records, joined by “and”; a condition that tells them apart may be missing. Equal entries are not always repeated. Results filed as inconclusive are left out. Where a call stands in place of a potency, no number is given. Activity calls are given as the source filed them. Unless noted, calls come from the whole dose curve; as a rule, active = well fitted cell-killing curve with a large enough effect in the repeat runs; inconclusive = weak or mixed curves, or effect the other way; inactive = no such curve, though single readings can be large or run the other way.
test system: not listed separately; test: qHTS assay to identify small molecule agonists of the farnesoid-X-receptor (FXR) signaling pathway - cell viability counter screen (AID 743218); conditions: FXR-bla HEK293T viability, CellTiter-Glo luminescence, 16 h; series mostly up to 62.6 µM; note: nearly all actives have a fitted effect of over 45% in size; note: potency is the fitted concentration of half-maximal effect
In short: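 After 16 h at 37 C with test compounds, FXR-bla HEK 293T cells were given LiveBLAzer B/G substrate for 2 h at RT and then CellTiter-Glo; luminescence was taken after 30 min.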

SMILES | Potency
c1ccc2c(c1)[nH]c1cnccc12 | inactive
ClC1=C(Cl)C2(Cl)C3C(Cl)C(Cl)CC3C1(Cl)C2(Cl)Cl (stereo not given) | 48.8 µM (active) and 54.9 µM (active)
Clc1ccc(C(c2ccccc2Cl)C(Cl)(Cl)Cl)cc1 (stereo not given) | 62.1 µM (active)
CC(=O)C(Cl)(Cl)Cl | inactive
[Cd+2].[Cl-].[Cl-] | 11.1 µM (active) and 6.16 µM (active)
COC(=O)N(C(=O)N1CO[C@@]2(C(=O)OC)Cc3cc(Cl)ccc3C2=N1)c1ccc(OC(F)(F)F)cc1 | inactive
CCOC(=O)C1(c2ccccc2)CCN(CCC(C#N)(c2ccccc2)c2ccccc2)CC1 | inactive
CCC[CH2][Sn]([CH2]CCC)([CH2]CCC)[O]C(=O)c1ccccc1 | 0.616 µM (active)
N#C/C=C/C#N | 51.3 µM (active)
CC(=O)/C=C/c1ccc2c(c1)OCO2 | inactive
O=C(CCl)Nc1ccccc1 | inactive
C=CC(=O)OCC(COC(=O)C=C)(COC(=O)C=C)COC(=O)C=C | 7.76 µM (active)
CC1CCC(C(C)C)C(OC(=O)c2ccccc2N)C1 (stereo not given) | 60.8 µM (active)
O=[N+]([O-])c1c2ccccc2cc2ccccc12 | inactive
[Hg+2].[I-].[I-] | 3.09 µM (active)
CC[C@H]1C[C@@H]2C[C@H]3c4[nH]c5ccc(OC)cc5c4CCN(C2)[C@@H]13 | inactive
c1ccc(Nc2ccc3ccccc3c2)cc1 | inactive
COc1cccc2c1C(=O)c1c(O)c3c(c(O)c1C2=O)C[C@@](O)(C(=O)CO)CC3OC1CC(N2CCOC(OC)C2)C(O)C(C)O1 (stereo not given in full) | inactive
CC1(C)[C@H](C(=O)O[C@H](C#N)c2cccc(Oc3ccccc3)c2)[C@@H]1/C=C(\Cl)C(F)(F)F | inactive
O=[N+]([O-])c1ccc2ccc3cccc4ccc1c2c34 | inactive

target: Bile acid receptor (Homo sapiens) (UniProt Q96RI1); test: qHTS assay to identify small molecule agonists of the farnesoid-X-receptor (FXR) signaling pathway (AID 743220; active = well fitted activation curve with a large enough effect in the signal ratio in the repeat runs, not every such curve was filed as active; the % refers to the signal ratio); conditions: HEK293T FXR-UAS-bla, beta-lactamase FRET ratio, 16 h; series mostly up to 62.6 µM
In short: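 Beta-lactamase reporter under UAS control in GeneBLAzer FXR HEK 293T cells (5000/well) measured with LiveBLAzer FRET substrate after 2 h at room temperature. Compound exposure lasted 16 h at 37C.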

Bile acid receptor (Homo sapiens), sequence (Q96RI1 whole entry, looked up): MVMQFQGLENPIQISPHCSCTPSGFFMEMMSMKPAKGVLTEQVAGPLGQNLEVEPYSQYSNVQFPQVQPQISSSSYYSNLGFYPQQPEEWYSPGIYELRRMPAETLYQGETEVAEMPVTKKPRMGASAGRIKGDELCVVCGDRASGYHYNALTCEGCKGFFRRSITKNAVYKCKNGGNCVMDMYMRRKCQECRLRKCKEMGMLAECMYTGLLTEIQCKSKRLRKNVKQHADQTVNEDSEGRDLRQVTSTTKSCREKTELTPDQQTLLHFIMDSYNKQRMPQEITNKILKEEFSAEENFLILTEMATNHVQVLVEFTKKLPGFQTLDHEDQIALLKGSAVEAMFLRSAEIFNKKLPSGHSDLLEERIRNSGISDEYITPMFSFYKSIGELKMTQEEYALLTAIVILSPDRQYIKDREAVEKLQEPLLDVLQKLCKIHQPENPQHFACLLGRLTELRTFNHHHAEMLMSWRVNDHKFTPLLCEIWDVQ

SMILES | outcome
CCOC(=O)C1(c2ccccc2)CCN(CCC(C#N)(c2ccccc2)c2ccccc2)CC1 | inactive
Nc1ccc(Sc2ccc(N)cc2)cc1 | inactive
O=c1oc2ccccc2c(O)c1Cc1c(O)c2ccccc2oc1=O | inactive
CC(=O)/C=C/c1ccc2c(c1)OCO2 | inactive
C[C@]12CC[C@@H]3c4ccc(OC(=O)N(CCCl)CCCl)cc4CC[C@H]3[C@@H]1CC[C@@H]2O | inactive
O=C(CCl)Nc1ccccc1 | inactive
S=C=Nc1cccc2ccccc12 | inactive
CC(C)[C@H](C(=O)OC(C#N)c1cccc(Oc2ccccc2)c1)c1ccc(OC(F)F)cc1 (stereo not given in full) | inactive
CC1CCC(C(C)C)C(OC(=O)c2ccccc2N)C1 (stereo not given) | inactive
CC(Cc1ccc(C(C)(C)C)cc1)CN1C[C@@H](C)O[C@@H](C)C1 (stereo not given in full) | inactive
CCC(C)c1cc([N+](=O)[O-])cc([N+](=O)[O-])c1OC(=O)C=C(C)C (stereo not given) | inactive
c1ccc(Nc2ccc3ccccc3c2)cc1 | inactive
BrC(Br)C(Br)(Br)Br | inactive
CC1(C)[C@H](C(=O)O[C@H](C#N)c2cccc(Oc3ccccc3)c2)[C@@H]1/C=C(\Cl)C(F)(F)F | inactive
O=[N+]([O-])c1ccc2ccc3cccc4ccc1c2c34 | inactive
